Hits are enriched below; roughly 21% of the tested compounds scored in any of these assays.
CHX counter = Cycloheximide Counterscreen for Small Molecule Inhibitors of Shiga Toxin; 12% of 300,000 active; cell reporter, cycloheximide protein synthesis inhibition counterscreen; max response, %; in the data active = max response mostly above about 13%, no sharp cut-off; inactive = mostly below about 14%; note: read at 38.3 µM for the half of the compounds with a filed dose
Pf growth 96h = Primary qHTS for delayed death inhibitors of the malarial parasite plastid, 96 hour incubation | Potency, µM (titrated, usually from 28.7 µM), hits mostly inhibitors | P. falciparum luciferase reporter growth, 96 h | AID 504834, 2011 | 6.9% of 320,000 active
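Readout is luminescence from an integrated firefly luciferase in P. falciparum. Red cells, 2% hematocrit and 0.05% parasitemia final, were cultured with compound through two parasite generations (96 hours) at 37 C, 5% CO2.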
Shiga inhibitor = A qHTS for Small Molecule Inhibitors of Shiga Toxin | Vero cells, Shiga toxin protein synthesis inhibition reporter | 9.2% of 290,000 active | inhibition, % at 38.7 µM; in the data active = inhibition mostly above about 28%, no sharp cut-off; inactive = mostly below about 43%
Pf growth 48h = Primary qHTS for delayed death inhibitors of the malarial parasite plastid, 48 hour incubation. 5.9% of 310,000 active. AID 504832, 2011. P. falciparum luciferase growth in erythrocytes, 48 h. Potency, µM (doses to about 28.7 µM), most hits filed as inhibitors
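Cell-based growth assay: transgenic P. falciparum expressing firefly luciferase, cultured in red cells within RPMI 1640 containing 0.5% w/v Albumax, 24 mM bicarbonate and gentamycin. A drop in luciferase activity indicates inhibition.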
Hits are given with their value; n = inactive; u = inconclusive; x = no result shown; [ ] = dose if it differs, or a comment. Unless noted, calls come from the whole dose curve; as a rule, active = well fitted inhibition curve with a large enough effect; inconclusive = small, poorly fitted or top-dose-only effect, or another doubt; inactive = no such curve, though single readings can be large or run the other way.

SMILES | CHX counter | Pf growth 96h | Shiga inhibitor | Pf growth 48h
Cc1csc(NC(=O)CSc2nnc(-c3ccccc3)o2)n1 | 27.9 | n | 52.4 | x
CC(=O)c1c(C)[nH]c(C(=O)OCC(=O)Nc2sc3c(c2C#N)CCC(C)C3)c1C (stereo not given) | n | n | n | n
Cc1cc(NC(=O)c2ccc3c(c2)OCO3)ccc1NC(=O)c1ccccc1 | n | n | n | n
Cc1cccc(-c2nc(C#N)c(NCC3CCCO3)o2)c1 (stereo not given) | 43.8 | n | 88.7 | n
N#Cc1cnn2c(C(F)(F)F)cc(-c3ccccc3)nc12 | n | n | n | 10µM
COc1ccc(CC(=O)Nc2ccc(S(=O)(=O)N(C)C)cc2)cc1OC | n | n | n | n
COc1ccccc1C(=O)Nc1ccnn1C1CCN(Cc2cnn(C)c2C)CC1 | n | 6.6µM | n | n
CCCN1CCN(CCCNC(=O)c2ccc(CS(=O)c3ccc(OC)cc3)o2)CC1 (stereo not given) | n | u | n | n
COCCN(C(=O)CCC(=O)Nc1nccs1)C(C(=O)NCCC(C)C)c1ccc(OC)cc1 (stereo not given) | n | n | n | u
Cc1ccc(NC(=O)C(NC2CCCC2)c2ccccc2)cc1Cl (stereo not given) | n | 12µM | n | 13µM
CC1CCC2(CC1)NC(=O)N(CC(=O)Nc1sc3c(c1C(N)=O)CCC3)C2=O (stereo not given) | n | n | n | n
Cc1cc(S(=O)(=O)NCc2ccc(S(N)(=O)=O)cc2)c(C)s1 | n | u | n | n
COc1ccc(C2c3ccc(O)cc3Oc3ncn4nc(-c5ccncc5)nc4c32)cc1OC (stereo not given) | n | 3.3µM | n | 1.3µM
CC1Cc2ccccc2N1CC(=O)NC(c1ccccc1)c1ccccc1 (stereo not given) | n | 6.57µM | n | 10.4µM
CCCCCCCCCCCCOC(=O)C[N+](C)(C)C | n | n | n | u
Cc1cc(NC(=O)CCC(=O)N(CC(=O)NCC2CCCO2)c2cccc(F)c2)no1 (stereo not given) | n | n | n | n
Clc1ccc(C2=Nn3c(nnc3-c3cccs3)SC2)cc1 | n | u | n | u
Cc1oc2c(c1C(=O)NCc1ccccc1)CCCC2 | n | n | n | n
N[C@H]1C(O)O[C@H](CO)[C@@H](O)[C@@H]1O (stereo not given in full) | x | n | x | n
COc1ccc(-c2noc(Cc3ccccc3OC)n2)cc1 | n | 13µM | n | n
Cc1cccc(C(=O)Nc2ccc3c(c2)CC2(C(=O)N(C)C(=O)N(C)C2=O)C2CCCN32)c1 (stereo not given) | n | 8.3µM | n | u
CCCC(=O)Nc1nc(C)c(C(C)=O)s1 | n | n | n | n
CC(NC(=O)CCc1nnc(CCCc2ccccc2)o1)c1ccccc1 (stereo not given) | 29 | n | 94 | n
CC(/C=C\C=C\c1ccccc1)=N\NC(=O)c1cncc(Br)c1 | n | 0.93µM | n | u
O=C(NC12CC3CC(CC(C3)C1)C2)N1CCN(C(=O)C2CCCO2)CC1 (stereo not given) | 11 | n[5.75 µM] | n | n
SMILES | CHX counter | Pf growth 96h | Shiga inhibitor | Pf growth 48h
O=C1CSC(c2cccnc2)N1c1ccccc1 (stereo not given) | n | n | n | n
COc1ccc(S(=O)(=O)N(C)CC(=O)NCc2cccnc2)cc1 | n | u | 74.6 | n
Cc1ccnc(-n2c(C)nc3ccccc3c2=O)c1 | 12.4 | n | n | n
CCN1CCN(c2ccc(S(=O)(=O)N3CCCCC3)cc2NC(=O)COc2ccc(F)cc2Cl)CC1 | n | u | n | 7.38µM
N=c1c(C(=O)NCc2ccc(F)cc2)cc2c(=O)n3ccccc3nc2n1CCCN1CCOCC1 | n | 2.6µM | n | 1.7µM
COc1ccc(OC)c(-c2csc(NC(=O)c3ccc4c(c3)OCO4)n2)c1 | 18.4 | n | 62.8 | n
COC(=O)C1=C[C@@H](C(=O)OC)[C@@H]2C3=C(C(=O)C2(C)C)[C@H](C)n2c(=O)n(C)c(=O)n2[C@@H]3C1 | n | x | n | x
c1ccc(-n2ncc3c(NCc4cccnc4)ncnc32)cc1 | 20 | n | n | n
CCOC(=O)C(=O)Nc1ccccc1C(N)=O | n | n | n | x
CC1CCN(CC(=O)Nc2nc(-c3ccccc3)cs2)CC1 | n | n | n | n
Cc1ccc(-c2ccc(/C=C(\C#N)C(N)=S)n2C)cc1 | 59 | u | 61 | n
COc1ccc(CNC(=O)CN(c2ccc(OC)cc2)S(=O)(=O)c2c(C)[nH]c(=O)[nH]c2=O)cc1 | n | u | n | n
COc1cc(CC(=O)Nc2cccc(SC)c2)cc(OC)c1OC | n | u | n | n
Cc1ccc(S(=O)(=O)c2nc(-c3ccccc3)oc2SCC(=O)NCC2CCCO2)cc1 (stereo not given) | n | 12µM | n | 10µM
COc1ccc(-c2ccc(S(=O)(=O)N3CCOCC3)cc2)cc1 | n | x | n | n
CNC(=O)c1ccc(NC(=O)Nc2ccccc2)cc1 | 30 | u | 50 | n
CCOC(=O)C1CCN(C(=O)c2cc3c(s2)-c2ccccc2OC3)CC1 | 20.7 | n | 40.0 | n
Cc1c(NC(=O)C(C)OC(=O)c2ccc([N+](=O)[O-])s2)c(=O)n(-c2ccccc2)n1C (stereo not given) | n | 13µM | n | u
CC(=O)Nc1ccc(OCc2nnc(-c3ccccc3)o2)cc1 | n | 3.7µM | n | n
COc1ccc(S(=O)(=O)N(C)CC(=O)NCc2ccc3c(c2)OCO3)cc1 | n | n | n | n
Cc1ccccc1OCC(=O)Nc1cc(S(=O)(=O)N2CCCCC2)ccc1N1CCN(C)CC1 | n | u | n | n
Cc1cc(C(=O)COC(=O)Cn2cnc3c2c(=O)n(C)c(=O)n3C)c(C)n1C | n | n | n | n
Cc1ccc(C(=O)c2cncc(Br)c2)cc1 | 22 | n | n | n
CC(=O)C1=C(C)Nc2ncnn2C1c1ccccc1F (stereo not given) | n | n | n | x
Cc1cccc(NC(=O)CNC(=O)Cn2cc(C(F)(F)F)cc(Cl)c2=O)c1C | x | n | x | u
SMILES | CHX counter | Pf growth 96h | Shiga inhibitor | Pf growth 48h
COc1cc(/C=N/Nc2cccc(C)c2)cc(Br)c1O | n | u | n | u
O=C(Cc1ccc(F)cc1)NC1CCS(=O)(=O)C1 (stereo not given) | x | n | x | n
CCOC(=O)c1cnc2c(c(C)nn2C)c1Oc1ccc(Cl)cc1 | n | 1.5µM | n | u
CC(=O)c1cccc(NC(=O)c2ccc3c(c2)OCO3)c1 | 52 | u | x | n
O=C(Cc1ccccc1)N/N=C/c1cc(Br)c(Br)o1 | 43 | n | 38 | n
O=C(Nc1ccc(N2CCOCC2)cc1)c1ccc(Br)o1 | 28 | n | 79 | n
CN1C(=O)C(C)(C)c2cc(S(=O)(=O)NCC3CCC(C(=O)NCc4ccccc4)CC3)ccc21 (stereo not given) | n | n | n | n
COc1cc(OC)c(C(=O)Nc2ccncc2)cc1OC | n | u | n | n
COCCc1nc2ccc(C(=O)N3CCCC(CCCO)C3)cc2o1 (stereo not given) | n | n | n | n
O=C(NCCNC(=O)c1ccc(Br)o1)c1cccnc1 | n | n | n | n
CCN(CC)c1ccc(NC(=O)c2c(OC)cccc2OC)c(C)c1 | n | n | n | n
O=c1c(C=NCCCO)c(-c2ccccc2)[nH]n1-c1nc2ccccc2s1 | 27.5 | n | 38.5 | n
O=C(O)c1cccc(-c2ccc(/C=N/Nc3ccc([N+](=O)[O-])cc3)o2)c1 | 17 | n | n | n
O=C(Nc1ccc(OC(F)F)cc1)c1cc[n+]([O-])cc1 | n | n | n | n
CN(C)CCN1C(=O)C(O)=C(C(=O)c2cc3ccccc3o2)C1c1ccc(N(C)C)cc1 (stereo not given) | n | 9.3µM | n | n

Source: PubChem
